High-throughput results: PubChem BioAssay, The Scripps Research Institute Molecular Screening Center
This is a sample that favours compounds with a hit; in the whole collection about 5.7% have one here.
hgDAF12 agonist: agonists of H. glycines DAF-12 nuclear receptor. actives 1.8% (n = 370,000). activation, % at 6.8 µM. HEK293 GAL4-hgDAF12 UAS-luciferase reporter, agonist luminescence; normalized to butyrate control. AID 687014;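 active = activation above a cutoff set at the mean of all screened compounds plus 3 SD, cut at about 10% in these data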;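 note: 0% = DMSO wells and 100% = sodium butyrate wells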
DAX1 inh-1: DAX1 (NR0B1) inhibition, primary screen; inhibition, % at 6.8 µM; actives 1.1% (n = 370,000); HEK293T StAR-luciferase reporter, SF-1/DAX-1 repression relief;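 active = inhibition above the mean over all tested compounds plus 3 SD, cut at about 3.6% in these data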;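 note: 0% = DAX-1 cells with DMSO and 100% = cells lacking DAX-1 with DMSO; higher inhibition means more luminescence from relief of DAX-1 repression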
DAX1 inh-2: inhibitors of human orphan nuclear receptor DAX1 (NR0B1). HEK293 Gal4-DAX1 luciferase reporter, luminescence. inhibition, % at 6.75 µM. actives 0.99% (n = 340,000). AID 504766;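 active = inhibition above the mean over all tested compounds plus 3 SD, cut at about 4.2% in these data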;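 note: 0% = DAX1-transfected cells with DMSO and 100% = empty-vector control cells with DMSO; inhibition shows as a rise in luminescence from relieved DAX1 repression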
hcDAF-12 act: activators of H. contortus DAF-12 nuclear receptor. HEK293 hcDAF-12 lit1-tk-luc reporter, luminescence; 0% DMSO, 100% Δ7-dafachronic acid. activation, % at 6.8 µM. actives 1.4% (n = 370,000);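 active = activation above the mean of all tested compounds plus 3 SD, cut at about 5.5% in these data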;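 note: 100% = response to 3 µM Δ7-dafachronic acid high control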
AHR act: human AHR activation. P35869. AHR-responsive luciferase reporter cells, luminescence. activation, % at 5 µM. actives 2.5% (n = 320,000). AID 2796; in the data active = activation above about 47%;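 note: 0% = vehicle wells and 100% = reference agonist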
ssDAF-12 act: activates DAF-12 receptor from parasite S. stercoralis; AID 652126; HEK293 ssDAF-12/GRIP1 lit1-tk-luc reporter, luminescence; % of 3 µM dafachronic acid response; activation, % at 6.8 µM; actives 1% (n = 370,000);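 active = activation above the mean over all tested compounds plus 3 SD, cut at about 0.9% in these data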;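 note: 0% = DMSO-only wells and 100% = 3 µM delta7-dafachronic acid wells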
LXR ag: LXR-beta agonism as hcDAF-12 counter-screen | shares compounds with hcDAF-12 act | HEK293 Gal4-LXR tk-luc reporter, luminescence, 24 h; normalized: DMSO 0%, positive control 100% | activation, % at 6.8 µM | 3,400 tested, under 10 active;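 active = mean percent activation of the reporter above a cutoff set as the average over tested compounds plus their standard deviation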
Target sequence (P55055 whole entry, looked up, the tested form may be a part): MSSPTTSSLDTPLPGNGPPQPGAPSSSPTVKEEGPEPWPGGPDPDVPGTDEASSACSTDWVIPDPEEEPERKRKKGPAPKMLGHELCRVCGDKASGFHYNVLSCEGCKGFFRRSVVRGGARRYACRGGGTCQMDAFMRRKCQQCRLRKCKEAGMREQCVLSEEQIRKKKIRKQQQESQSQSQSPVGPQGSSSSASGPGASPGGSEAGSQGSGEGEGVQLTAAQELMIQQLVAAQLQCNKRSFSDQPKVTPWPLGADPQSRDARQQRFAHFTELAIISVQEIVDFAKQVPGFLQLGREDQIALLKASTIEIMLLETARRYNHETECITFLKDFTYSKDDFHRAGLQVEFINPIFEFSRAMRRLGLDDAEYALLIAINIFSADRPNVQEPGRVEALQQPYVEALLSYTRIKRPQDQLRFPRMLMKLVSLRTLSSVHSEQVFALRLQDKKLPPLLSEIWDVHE
hcDAF12 conf: confirmation of H. contortus DAF-12 agonists. shares compounds with hcDAF-12 act. HEK293 hcDAF-12 lit1-tk-luc reporter, luminescence; % of Δ7-dafachronic acid response. activation, % at 6.8 µM. actives 61% (n = 3,400);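 active = mean activation across triplicate tests above the threshold derived from the earlier primary screen, cut at about 5.5% in these data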;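 note: 0% = DMSO only wells and 100% = 3 µM Δ7-dafachronic acid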
The depositor's hits bear a star.

`Cc1cc(=O)oc2cc(NC(=O)c3ccccc3OC(F)F)ccc12` gave hgDAF12 agonist 9.9, DAX1 inh-1 1.6, DAX1 inh-2 0.4, hcDAF-12 act 7.3*, AHR act 36.8, ssDAF-12 act 1.6*, LXR ag 0.5 and hcDAF12 conf 9.6*.
For Cc1cc(/C=C2\SC(=S)NC2=O)c(C)n1-c1ccccc1 the results were hgDAF12 agonist 7.5, DAX1 inh-1 1.7, hcDAF-12 act 13.4*, AHR act 9.8, ssDAF-12 act 1.6*, LXR ag 1.4 and hcDAF12 conf 12.8*.
O=C(COc1ccccc1/C=C1/NC(=O)NC1=O)Nc1ccccc1 was read as hgDAF12 agonist 0.0, DAX1 inh-1 -0.4, DAX1 inh-2 -0.7, hcDAF-12 act -1.4, AHR act 35.9 and ssDAF-12 act -1.5.
For CCN1CCN(C(=O)C(=O)c2cn(CC(=O)N3CCCC3)c3ccccc23)CC1 the results were hgDAF12 agonist 2.6, DAX1 inh-1 0.6, DAX1 inh-2 0.2, hcDAF-12 act -0.3, AHR act 2.9 and ssDAF-12 act -0.3.
`Cc1ccc(-c2nc(SCC(=O)Nc3cc(C)on3)c3c(=O)n(C)c(=O)n(C)c3n2)cc1` gave hgDAF12 agonist -0.9, DAX1 inh-1 -0.4, DAX1 inh-2 2.9, hcDAF-12 act 1.6, AHR act -0.9 and ssDAF-12 act -1.4.
CC(C)CC1Nc2ncnc(N3CCN(c4ccccn4)CC3)c2N(Cc2ccccc2)C1=O (stereo not drawn) was read as hgDAF12 agonist -0.2, DAX1 inh-1 0.1, DAX1 inh-2 0.8, hcDAF-12 act -1.9, AHR act 0.2 and ssDAF-12 act -1.4.
COc1cc(/C=N/Nc2ccc(C(=O)O)cc2)ccc1O was read as hgDAF12 agonist 5.6, DAX1 inh-1 2.9, DAX1 inh-2 -1.7, hcDAF-12 act 6.8*, AHR act -6.9, ssDAF-12 act 0.5, LXR ag 1.0 and hcDAF12 conf 6.4*.
COc1cc2c(cc1NC(=O)C(C)Sc1cccc[n+]1[O-])oc1ccccc12 (stereo not drawn) was read as hgDAF12 agonist 7.0, DAX1 inh-1 1.3, DAX1 inh-2 0.9, hcDAF-12 act 9.6*, AHR act 99.1*, ssDAF-12 act 0.1, LXR ag 0.0 and hcDAF12 conf 5.5.
`Cc1ccccc1-c1nnc(CS(=O)(=O)c2ccccc2)o1` gave hgDAF12 agonist 11.8*, DAX1 inh-1 3.0, DAX1 inh-2 1.4, hcDAF-12 act 6.8*, AHR act 7.3, ssDAF-12 act 1.5*, LXR ag 1.0 and hcDAF12 conf 7.0*.
For CC(C)N=C1NN=C(c2cccs2)CS1 the results were hgDAF12 agonist 12.4*, DAX1 inh-1 2.5, DAX1 inh-2 1.8, hcDAF-12 act 8.6*, AHR act 17.2, ssDAF-12 act 1.4*, LXR ag 0.8 and hcDAF12 conf 11.4*.
`c1ccc2[nH]c(-c3ccc4c(c3)OCO4)nc2c1` gave hgDAF12 agonist 12.4*, DAX1 inh-1 2.5, hcDAF-12 act 9.9*, AHR act 1.4, ssDAF-12 act 0.4, LXR ag 1.4 and hcDAF12 conf 4.8.
For CCOc1nc(Nc2ccc(Cl)cc2)nc(OCC)n1 the results were hgDAF12 agonist -0.6, DAX1 inh-1 0.3, DAX1 inh-2 -1.0, hcDAF-12 act -2.2, AHR act 10.5 and ssDAF-12 act -1.7.
CCC(=O)N1CCc2cc(S(=O)(=O)CCC(=O)NCc3ccccc3OC)ccc21 was read as hgDAF12 agonist 1.8, DAX1 inh-1 -0.4, DAX1 inh-2 -0.4, hcDAF-12 act 0.2, AHR act 0.6 and ssDAF-12 act -0.6.
Screening CN(C(=O)c1cccc(NC(=O)c2ccco2)c1)c1ccccc1 returned hgDAF12 agonist -1.7, DAX1 inh-1 -0.2, DAX1 inh-2 -0.4, hcDAF-12 act -0.4, AHR act 1.2 and ssDAF-12 act -1.4.
`Cc1cc(N)n2ncc(-c3ccc(Cl)cc3)c2n1` gave hgDAF12 agonist 9.9, DAX1 inh-1 2.6, DAX1 inh-2 0.9, hcDAF-12 act 6.7*, AHR act 68.7*, ssDAF-12 act 0.2, LXR ag 0.8 and hcDAF12 conf 4.9.
Screening CS(=O)(=O)N(CC(=O)Nc1ccc2c(c1)OCO2)Cc1ccccc1 returned hgDAF12 agonist -1.6, DAX1 inh-1 0.1, DAX1 inh-2 -0.3, hcDAF-12 act 0.3, AHR act 15.0 and ssDAF-12 act -1.4.
For CCCN1C(=O)C(O)(c2c(C)[nH]c3ccccc23)c2ccccc21 (stereo not drawn) the results were hgDAF12 agonist 1.0, DAX1 inh-1 -0.4, DAX1 inh-2 2.5, hcDAF-12 act 3.8, AHR act 8.3 and ssDAF-12 act -0.3.
Screening CS(=O)(=O)N1N=C(c2ccccc2)CC1c1ccc2c(c1)OCO2 (stereo not drawn) returned hgDAF12 agonist 6.7, DAX1 inh-1 0.6, DAX1 inh-2 1.5, hcDAF-12 act 7.0*, AHR act 18.2, ssDAF-12 act 0.6, LXR ag 0.5 and hcDAF12 conf 7.4*.
`C/C(=N\NC(=O)c1cc(C)oc1C)c1ccc2ccccc2c1` gave hgDAF12 agonist 11.5*, DAX1 inh-1 0.2, DAX1 inh-2 4.4*, hcDAF-12 act 7.2*, AHR act 13.8, ssDAF-12 act -1.6, LXR ag -0.2 and hcDAF12 conf -1.4.
`N/C(=N\OC(=O)c1ccccc1Cl)c1ccccn1` gave hgDAF12 agonist -1.9, DAX1 inh-1 3.0, DAX1 inh-2 -4.2, hcDAF-12 act 7.0*, AHR act 52.3*, ssDAF-12 act -0.3, LXR ag 1.6 and hcDAF12 conf 11.1*.
For COC[C@@H]1CCCN1c1cccc2c1S(=O)(=O)N1CC[C@@H](C1)O2 the results were hgDAF12 agonist 3.7, DAX1 inh-1 -0.8, hcDAF-12 act 0.3 and ssDAF-12 act 0.3.
For O=C(NNC(=O)c1c(F)cccc1F)c1sccc1-n1cccc1 the results were hgDAF12 agonist 2.2, DAX1 inh-1 0.9, DAX1 inh-2 0.6, hcDAF-12 act 1.6, AHR act 1.6 and ssDAF-12 act -0.7.
CC(C)(C)C(=O)NC(=S)N1CCc2ccccc21 was read as hgDAF12 agonist 0.4, DAX1 inh-1 0.6, DAX1 inh-2 1.2, hcDAF-12 act 3.3, AHR act 15.8 and ssDAF-12 act -1.4.
`COC(=O)C1=C(C)NC(=O)/C1=C\N(C)C` gave hgDAF12 agonist 3.4, DAX1 inh-1 0.3, DAX1 inh-2 1.7, hcDAF-12 act -1.6, AHR act -1.2 and ssDAF-12 act -1.0.
